Test results reported in ChEMBL document CHEMBL5606458, “ASAP - ZIKV NS2B-NS3 protease fluorescence single point” (2024).
Screen size: about 2,700 compounds; about 160 (5.9%) showed an effect of 50% or more. This is one part of a sample in which strong results are shown more often than they occur.

Target: Nonstructural protein 3 (Zika virus) (UniProt A0A024AXB9)
[1] = PRVABC59, Concentration 15.0 uM, Number of replicates 1.0
[2] = PRVABC59, Concentration 50.0 uM, Number of replicates 1.0

Chain of Nonstructural protein 3 (Zika virus) (A0A024AXB9 as listed by the source): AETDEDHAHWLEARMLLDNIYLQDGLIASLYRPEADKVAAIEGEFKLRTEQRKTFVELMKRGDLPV

O=C(N[C@@H](c1ccccc1)c1ccc(Br)cc1)c1cc(Cl)ccc1NS(=O)(=O)c1ccc(Oc2ccccc2Cl)cc1
inhibition [1]: 8.89%

O=C(NCC(c1ccccc1)c1ccccc1)c1cc(Cl)ccc1NS(=O)(=O)c1ccc(Oc2ccccc2Cl)cc1
inhibition [1]: 12.2%

O=C(N[C@@H](Cc1ccccc1)c1ccccc1)c1cc(Cl)ccc1NS(=O)(=O)c1ccc(Oc2ccccc2Cl)cc1
inhibition [1]: 28.3%

O=C(N[C@@H](CO)Cc1ccccc1)c1cc(Cl)ccc1NS(=O)(=O)c1ccc(Oc2ccccc2Cl)cc1
inhibition [1]: 33.2%

O=C(N[C@H](CO)CC1CCCCC1)c1cc(Cl)ccc1NS(=O)(=O)c1ccc(Oc2ccccc2Cl)cc1
inhibition [1]: 40.7%

O=C(N[C@H](c1ccccc1)c1ccco1)c1cc(Cl)ccc1NS(=O)(=O)c1ccc(Oc2ccccc2Cl)cc1
inhibition [1]: 53.4%

O=C(N[C@H](CO)Cc1ccc(Cl)cc1)c1cc(Cl)ccc1NS(=O)(=O)c1ccc(Oc2ccccc2Cl)cc1
inhibition [1]: 50.2%

C[C@@H](NC(=O)c1cc(Cl)ccc1NS(=O)(=O)c1ccc(Oc2ccccc2Cl)cc1)c1cccc(Br)c1
inhibition [1]: 35.8%

O=C(NC(c1ccccc1)c1ccccc1)c1cc(Cl)ccc1NS(=O)(=O)c1ccc(Oc2ccccc2Cl)cc1
inhibition [1]: 55%

Cc1ccc2ccccc2c1NC(=O)c1cc(Cl)ccc1NS(=O)(=O)c1ccc(Oc2ccccc2Cl)cc1
inhibition [1]: 26.4%

O=Cc1ccc(N2CCC(C(=O)N3CCC(Oc4ncccn4)CC3)CC2)cc1
inhibition [2]: 25.2%

O=Cc1ccc(N2CCC(C(=O)Nc3cc(Cl)nc(Cl)n3)CC2)cc1
inhibition [2]: 17.4%

O=C(O)c1cccc(NC(=O)c2cccc(Br)c2)c1
inhibition (PRVABC59, Concentration 49.5 uM, Number of replicates 2.0, Standard deviation 2.5009940749301487 %): -0.982%
inhibition (PRVABC59, Concentration 99.01 uM, Number of replicates 2.0, Standard deviation 3.0157213975013266 %): 0.926%
inhibition (PRVABC59, Concentration 198.0 uM, Number of replicates 2.0, Standard deviation 3.887437163113113 %): 4.65%

CC(C)(CNC(=O)c1cc(Cl)ccc1NS(=O)(=O)c1ccc(Oc2ccccc2Cl)cc1)c1cccc(Cl)c1
inhibition [1]: 47.6%

O=C(NC1CCN(Cc2ccccc2)CC1)c1cc(Cl)ccc1NS(=O)(=O)c1ccc(Oc2ccccc2Cl)cc1
inhibition [1]: 8.32%

O=Cc1ccc(N2CCC(C(=O)NCc3cc(F)ccc3Br)CC2)cc1
inhibition (PRVABC59, Concentration 10.0 uM, Number of replicates 1.0): 4.33%

NC(=O)c1cccc(NC(=O)[C@@H](NC(=O)c2ccc(Oc3ccc(C(F)(F)F)cc3)cc2)c2ccc(OCc3ccccc3)cc2)c1
inhibition (PRVABC59, Concentration 49.5 uM, Number of replicates 2.0, Standard deviation 0.46044521626223894 %): 6.3%
inhibition (PRVABC59, Concentration 99.01 uM, Number of replicates 2.0, Standard deviation 0.010097036204057861 %): 14.7%
inhibition (PRVABC59, Concentration 198.0 uM, Number of replicates 2.0, Standard deviation 0.34129506399757725 %): 30.3%

N=C(N)NCCC[C@H](NC(=O)c1nccs1)C(=O)N[C@@H](CCCCN)C(=O)N[C@@H](C(N)=O)c1ccc(OCc2ccc(C(F)(F)F)cc2)cc1
inhibition [1]: 91.8%
inhibition (PRVABC59, Concentration 49.5 uM, Number of replicates 2.0, Standard deviation 0.021859715861266255 %): 94.6%
inhibition (PRVABC59, Concentration 49.5 uM, Number of replicates 2.0, Standard deviation 0.024233426369399808 %): 96.9%
inhibition (PRVABC59, Concentration 49.5 uM, Number of replicates 2.0, Standard deviation 0.10948739718766008 %): 93.8%
inhibition (PRVABC59, Concentration 49.5 uM, Number of replicates 2.0, Standard deviation 0.1218738502028297 %): 97.5%
inhibition (PRVABC59, Concentration 49.5 uM, Number of replicates 2.0, Standard deviation 0.12395624169405596 %): 92.6%
inhibition (PRVABC59, Concentration 49.5 uM, Number of replicates 2.0, Standard deviation 0.12648640130386196 %): 91.3%
inhibition (PRVABC59, Concentration 49.5 uM, Number of replicates 2.0, Standard deviation 0.127991549557883 %): 97.2%
inhibition (PRVABC59, Concentration 49.5 uM, Number of replicates 2.0, Standard deviation 0.13878114277667186 %): 95.3%
inhibition (PRVABC59, Concentration 49.5 uM, Number of replicates 2.0, Standard deviation 0.18792773988825517 %): 89.4%
inhibition (PRVABC59, Concentration 49.5 uM, Number of replicates 2.0, Standard deviation 0.2282484497468692 %): 91.2%
inhibition (PRVABC59, Concentration 49.5 uM, Number of replicates 2.0, Standard deviation 0.23805618998274827 %): 97%
inhibition (PRVABC59, Concentration 49.5 uM, Number of replicates 2.0, Standard deviation 0.25515230043791925 %): 95.5%
inhibition (PRVABC59, Concentration 49.5 uM, Number of replicates 2.0, Standard deviation 0.3144519047683829 %): 85.9%
inhibition (PRVABC59, Concentration 49.5 uM, Number of replicates 2.0, Standard deviation 0.8044343068166325 %): 87.1%
inhibition (PRVABC59, Concentration 49.5 uM, Number of replicates 2.0, Standard deviation 1.112040214687694 %): 90.3%
inhibition (PRVABC59, Concentration 49.5 uM, Number of replicates 2.0, Standard deviation 1.1256998397026805 %): 90.4%
inhibition (PRVABC59, Concentration 49.5 uM, Number of replicates 2.0, Standard deviation 1.7230548786677078 %): 84.5%
inhibition (PRVABC59, Concentration 49.5 uM, Number of replicates 2.0, Standard deviation 1.876040520916915 %): 90.3%
inhibition (PRVABC59, Concentration 49.8 uM, Number of replicates 2.0, Standard deviation 1.8581405857669444 %): 97.9%
inhibition (PRVABC59, Concentration 49.95 uM, Number of replicates 2.0, Standard deviation 2.309253478244507 %): 87.4%
inhibition (PRVABC59, Concentration 50.0 uM, Number of replicates 2.0, Standard deviation 0.36743959706585505 %): 88.7%
inhibition (PRVABC59, Concentration 99.01 uM, Number of replicates 2.0, Standard deviation 0.0 %): 93.4%
inhibition (PRVABC59, Concentration 99.01 uM, Number of replicates 2.0, Standard deviation 0.012046580828777775 %): 94.9%
inhibition (PRVABC59, Concentration 99.01 uM, Number of replicates 2.0, Standard deviation 0.02911571730090177 %): 93.7%
inhibition (PRVABC59, Concentration 99.01 uM, Number of replicates 2.0, Standard deviation 0.06378807510947981 %): 97.6%
inhibition (PRVABC59, Concentration 99.01 uM, Number of replicates 2.0, Standard deviation 0.067278508515758 %): 98.8%
inhibition (PRVABC59, Concentration 99.01 uM, Number of replicates 2.0, Standard deviation 0.0706826251762859 %): 98.7%
inhibition (PRVABC59, Concentration 99.01 uM, Number of replicates 2.0, Standard deviation 0.071545792633789 %): 97.3%
inhibition (PRVABC59, Concentration 99.01 uM, Number of replicates 2.0, Standard deviation 0.07721572387026257 %): 95.8%
inhibition (PRVABC59, Concentration 99.01 uM, Number of replicates 2.0, Standard deviation 0.10372575440882682 %): 99%
inhibition (PRVABC59, Concentration 99.01 uM, Number of replicates 2.0, Standard deviation 0.10948739718766008 %): 97%
inhibition (PRVABC59, Concentration 99.01 uM, Number of replicates 2.0, Standard deviation 0.11599352189858977 %): 97.7%
inhibition (PRVABC59, Concentration 99.01 uM, Number of replicates 2.0, Standard deviation 0.1471970254873272 %): 98.8%
inhibition (PRVABC59, Concentration 99.01 uM, Number of replicates 2.0, Standard deviation 0.27009049224933246 %): 94.8%
inhibition (PRVABC59, Concentration 99.01 uM, Number of replicates 2.0, Standard deviation 0.8601032130289737 %): 94.3%
inhibition (PRVABC59, Concentration 99.01 uM, Number of replicates 2.0, Standard deviation 0.9406367368140138 %): 94.2%
inhibition (PRVABC59, Concentration 99.01 uM, Number of replicates 2.0, Standard deviation 1.3348561042489029 %): 88.7%
inhibition (PRVABC59, Concentration 99.01 uM, Number of replicates 2.0, Standard deviation 1.4059433391708933 %): 94.2%
inhibition (PRVABC59, Concentration 99.01 uM, Number of replicates 2.0, Standard deviation 1.7588979073405244 %): 89.5%
inhibition (PRVABC59, Concentration 99.5 uM, Number of replicates 2.0, Standard deviation 0.12741970111728718 %): 93.3%
inhibition (PRVABC59, Concentration 99.5 uM, Number of replicates 2.0, Standard deviation 0.16892187143335857 %): 101%
inhibition (PRVABC59, Concentration 99.9 uM, Number of replicates 2.0, Standard deviation 1.5690280406728871 %): 94.6%
inhibition (PRVABC59, Concentration 100.0 uM, Number of replicates 2.0, Standard deviation 4.458993610342439 %): 98%
inhibition (PRVABC59, Concentration 198.0 uM, Number of replicates 2.0, Standard deviation 0.0026488451352126683 %): 96.7%
inhibition (PRVABC59, Concentration 198.0 uM, Number of replicates 2.0, Standard deviation 0.013907785659018856 %): 98.8%
inhibition (PRVABC59, Concentration 198.0 uM, Number of replicates 2.0, Standard deviation 0.021082865149513456 %): 97.6%
inhibition (PRVABC59, Concentration 198.0 uM, Number of replicates 2.0, Standard deviation 0.03251443916482027 %): 97.8%
inhibition (PRVABC59, Concentration 198.0 uM, Number of replicates 2.0, Standard deviation 0.03514709991020475 %): 97.2%
inhibition (PRVABC59, Concentration 198.0 uM, Number of replicates 2.0, Standard deviation 0.0599254007371534 %): 99.1%
inhibition (PRVABC59, Concentration 198.0 uM, Number of replicates 2.0, Standard deviation 0.06866497124437239 %): 99.6%
inhibition (PRVABC59, Concentration 198.0 uM, Number of replicates 2.0, Standard deviation 0.07418384817578288 %): 97.3%
inhibition (PRVABC59, Concentration 198.0 uM, Number of replicates 2.0, Standard deviation 0.0745722735316593 %): 98.9%
inhibition (PRVABC59, Concentration 198.0 uM, Number of replicates 2.0, Standard deviation 0.07483122376891023 %): 96.4%
inhibition (PRVABC59, Concentration 198.0 uM, Number of replicates 2.0, Standard deviation 0.07712401232790286 %): 99.5%
inhibition (PRVABC59, Concentration 198.0 uM, Number of replicates 2.0, Standard deviation 0.08816716098733327 %): 99.7%
inhibition (PRVABC59, Concentration 198.0 uM, Number of replicates 2.0, Standard deviation 0.09263944737652126 %): 98.7%
inhibition (PRVABC59, Concentration 198.0 uM, Number of replicates 2.0, Standard deviation 0.09449525741015294 %): 99.7%
inhibition (PRVABC59, Concentration 198.0 uM, Number of replicates 2.0, Standard deviation 0.3759148225392137 %): 97%
inhibition (PRVABC59, Concentration 198.0 uM, Number of replicates 2.0, Standard deviation 0.4983928899622956 %): 97.6%
inhibition (PRVABC59, Concentration 198.0 uM, Number of replicates 2.0, Standard deviation 0.5225777631622108 %): 97.2%
inhibition (PRVABC59, Concentration 198.0 uM, Number of replicates 2.0, Standard deviation 0.6944775623239552 %): 94.7%
inhibition (PRVABC59, Concentration 198.0 uM, Number of replicates 2.0, Standard deviation 1.5146538856468006 %): 93.1%
inhibition (PRVABC59, Concentration 200.0 uM, Number of replicates 1.0): 97.4%

CCCC[C@H](NC(C)=O)C(=O)N[C@H](C(=O)Nc1cccc(C(N)=O)c1)c1ccc(OCc2ccccc2)cc1
inhibition (PRVABC59, Concentration 49.5 uM, Number of replicates 2.0, Standard deviation 1.5133642763760644 %): 0.392%
inhibition (PRVABC59, Concentration 99.01 uM, Number of replicates 2.0, Standard deviation 2.3397962878359877 %): 3.8%
inhibition (PRVABC59, Concentration 198.0 uM, Number of replicates 2.0, Standard deviation 2.8724328178638086 %): 7.97%
